BAZ2B inh: inhibitors of human BAZ2B bromodomain. AlphaScreen BAZ2B-H3K14Ac peptide displacement. Potency, µM (highest dose often 114 µM), without a hit: at the top dose activity change, negative = inhibition, hits mostly inhibitors. Q9UIF8. 360,000 tested, 4.4% active; also: % is scaled to controls: 0 for no effect and ±100 for the full control effect; nearly all actives have a fitted effect of over 60% in size
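AlphaScreen displacement of biotin-H3(5-23)K14Ac peptide (50 nM final) from BAZ2B (50 nM final) in PBS pH 7.4, 0.01% Tween-20; complex preformed 30 min RT, then compounds (top 110 uM) 30 min RT, beads 20 min dark.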
G9a block: inhibitors of human histone lysine methyltransferase G9a | 350,000 tested, 8.8% active | G9a H3K9 monomethylation, AlphaScreen, 2 h | Q96KQ7 | Potency, µM (series often up to 102 µM), without a hit: at the top dose activity, negative = inhibition, hits mostly inhibitors; also: % is scaled to controls: 0 for no effect and ±100 for the full control effect; nearly all actives have a fitted effect of over 75% in size
Target sequence (Q96KQ7 913-1193 limits assumed): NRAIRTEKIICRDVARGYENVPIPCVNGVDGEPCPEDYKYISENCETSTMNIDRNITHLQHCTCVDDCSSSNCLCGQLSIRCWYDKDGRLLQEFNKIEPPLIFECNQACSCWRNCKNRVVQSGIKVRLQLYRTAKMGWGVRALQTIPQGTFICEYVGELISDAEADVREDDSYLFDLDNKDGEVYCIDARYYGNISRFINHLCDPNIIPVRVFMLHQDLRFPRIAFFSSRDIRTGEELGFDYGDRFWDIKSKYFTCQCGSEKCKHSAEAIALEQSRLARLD
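Using a bead-based AlphaScreen, monomethylated H3K9 product from 2 h room-temperature reactions (G9a 20 nM, peptide 500 nM, SAM 20 uM) was detected with 0.5 ug/mL rabbit anti-H3K9me1 antibody.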
JMJD2A Tudor: JMJD2A Tudor domain (human) inhibition; O75164; AlphaScreen JMJD2A-Tudor / H3K4me3 peptide binding; Potency, µM (highest dose often 114 µM), without a hit: top-dose activity change, negative = inhibition, hits mostly inhibitors; 390,000 tested, 4.4% active; also: % is scaled to controls: 0 for no effect and ±100 for the full control effect; nearly all actives have a fitted effect of over 50% in size
L3MBTL1 block: inhibitors of human L3MBTL1 | AlphaScreen L3MBTL1–H3K9me1 peptide binding | 230,000 tested, 0.66% active | Q9Y468 | Potency, µM (titrated, usually from 57.1 µM), without a hit: top-dose activity, negative = inhibition, hits mostly inhibitors | AID 485360; also: % is scaled to controls: 0 for no effect and ±100 for the full control effect; nearly all actives have a fitted effect of over 60% in size
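AlphaScreen assay: L3MBTL1 (50 nM final) was preincubated 30 min at room temperature with biotinylated H3(1-15)K9me1 peptide (75 nM final), then 30 min with library compounds; streptavidin donor and nickel chelate acceptor beads (10 ug/mL final) added, 30 min dark.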
HP1b binding inh: blocks HP1-beta chromodomain binding to methylated histone tails; AlphaScreen HP1-beta / biotin-H3K9me3 peptide binding; Potency, µM (titrated, usually from 114 µM), for the others: at the highest dose activity change, negative = inhibition, usual class: inhibitors; 390,000 tested, 0.56% active; also: nearly all actives have a fitted effect of over 70% in size
Target sequence (P83916 whole entry, looked up): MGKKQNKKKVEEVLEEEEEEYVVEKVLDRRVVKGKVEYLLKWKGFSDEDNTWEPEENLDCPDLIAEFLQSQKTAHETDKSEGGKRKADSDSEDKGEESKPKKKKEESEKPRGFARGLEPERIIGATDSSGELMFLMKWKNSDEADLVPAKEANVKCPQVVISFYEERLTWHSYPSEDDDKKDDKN
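HP1-beta protein (50 nM final) preincubated 30 min at room temperature with biotinylated H3(1-18)K9me3 peptide (50 nM) in PBS pH 7.4, 0.01% Tween-20, then compound added for 30 min. AlphaScreen streptavidin donor/nickel chelate acceptor beads (10 ug/mL final), 30 min dark, luminescence read.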
Sfp inh: Sfp phosphopantetheinyl transferase inhibition; AID 1490; Biochemical Sfp PPTase activity, qHTS; 310,000 tested, 3.5% active; Potency, µM, inactives show largest response in the series, negative = inhibition, actives largely listed as inhibitors;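 also: the enzyme is Sfp with the accession as filed and its product quenches rhodamine fluorescence; 0% = enzyme reaction without inhibitor and -100% = no enzyme wells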
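After 15 min at room temperature with compound, 15 nM Sfp received 5 uM rhodamine-CoA plus 12.5 uM BHQ-2-ybbR (50 mM Hepes pH 7.6, 10 mM MgCl2). Rate came from the fluorescence difference over 30 min, ex 525/em 598 nm.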
The depositor's hits bear a star; ? = inconclusive; / = no result shown; [ ] = remark or other dose. Most compounds without a hit are left out; they make up all but 12% or so of the library. Calls follow the shape of the dose curve; as a rule, active = well fitted curve in the direction sought with a large enough effect; inconclusive = small, poorly fitted or top-dose-only effect, or another doubt; inactive = no such curve, though single readings can be large; an effect the other way counts as inactive or inconclusive. Potency is read from the fitted curve at half-maximal effect.

SMILES	BAZ2B inh	G9a block	JMJD2A Tudor	L3MBTL1 block	HP1b binding inh	Sfp inh
CC1CC(C)CN(S(=O)(=O)c2ccc(NC(=O)[C@@H]3CCCN3C(=O)c3cccs3)cc2)C1 (stereo partly specified)	12%	-13%[12.7 µM]	-15%	-3%	40%	/
CC(=O)c1cccc(NC(=O)CCc2c(C)nc3nc(CN)nn3c2C)c1	50µM*	16µM*	?	/	21%	/
O=C(c1ccc(F)cc1)N1CCCCC(S(=O)(=O)c2ccccc2)C1=O (stereo unspecified)	-1%	?	-5%	5%	30%	79µM*
Clc1ccc(OCCOCCOc2cccc3cccnc23)c(Br)c1	5%	-7%[59 µM]	1%	9%	75%	-28%
CCCCC(=O)OCC(=O)[C@]1(O)Cc2c(O)c3c(c(O)c2[C@H](OC2CC(NC(=O)C(F)(F)F)C(O)C(C)O2)C1)C(=O)c1c(OC)cccc1C3=O (stereo partly specified)	/	8.9µM*	/	/	/	9%
CCOc1ccc2nc3sc(C(=O)N4CCOCC4)c(N)c3cc2c1	-37%	?	-15%	0%	11%	32µM*
COc1ccc(OC)c(-n2c(-c3ccccc3)n[nH]c2=S)c1	-5%	?	3.2µM*	/	21%	-10%
COc1ccc(Cn2ccnc2SCC(=O)Nc2ccccc2OC)cc1	?	45µM*	?	/	-9%	8%
O=C(Nc1ccc(F)cc1)Nc1csc2ccccc12	0%	?	-10%	/	29%	?
C=C(CN(C)C)C(=O)c1ccc(C)cc1C	/	/	79µM*	/	32µM*	/
COc1ccc(C2CC(c3ccccc3)=NN2C(=O)CCC(=O)O)cc1 (stereo unspecified)	-3%	/	-20%	1%	49%	13%
CC1CCCN(S(=O)(=O)c2ccc(NC(=O)[C@@H]3CCCN3C(=O)c3cccs3)cc2)C1 (stereo partly specified)	-5%	?	-5%	-8%	23%	/
O=[N+]([O-])c1ccc(OCCOCCOc2ccc([N+](=O)[O-])cc2)cc1	-4%	-8%[59 µM]	-12%	/	13%	-5%
COc1cc(/C=N/NC(=O)c2ccccc2O)ccc1OCC(=O)Nc1ccccc1	79µM*	-5%[59 µM]	-24%	5%	58%	-43%
COc1ccc(OC)c(/C=C/C(=O)N2CCN(S(=O)(=O)c3ccc(C)cc3C)CC2)c1	7%	21%[59 µM]	3%	9%	70%	/
NS(=O)(=O)c1ccc(CCNC(=O)c2ccc(C#CC3(O)CCCCC3)cc2)cc1	-10%	-45%	-26%	-3%	13%	3%
O=C(NCCCN1CCc2ccccc2C1)C1CCN(c2nnc(-n3cccc3)s2)CC1	-35%	50µM*	?	-14%	22%	-15%
COC(=O)c1cccnc1NC(=S)NC1CCCCC1	9%	14µM*	-25%	/	38%	-7%
Cc1ccccc1-n1c(-c2ccco2)n[nH]c1=S	-9%	7.1µM*	3.2µM*	1%	-10%	4%
COc1ccc(C(=O)/C=C/c2ccc(O)cc2)c(O)c1CC=C(C)C	?	?	45µM*	-14%	?	14%
CCOC(=O)Cc1nn(C)c(=O)c2ccccc12	4%	-5%[59 µM]	-2%	/	6%	19%
Cc1cc[n+](-c2ccccc2)c2ccccc12	-34%	25µM*	-23%	8%	39%	9%
Cc1nnc(SCC(=O)c2c(N)n(C)c(=O)n(C)c2=O)[nH]c1=O	-3%	-32%	-16%[11.4 µM]	-4%	-3%	3%
COC(=O)N/N=C/c1ccc([N+](=O)[O-])o1	2%	0%[59 µM]	-4%	-3%	9%	19%
O=C(NC(=S)NCCC1=CCCCC1)c1ccccc1Br	50µM*	/	-6%	2%	20%	?
SMILES	BAZ2B inh	G9a block	JMJD2A Tudor	L3MBTL1 block	HP1b binding inh	Sfp inh
Cn1cccc1C(=O)N1CCC2(CCCN(c3ccncc3)C2)CC1	/	5%[12.7 µM]	/	/	/	26%
COC(=O)Cn1c2ccc(OC)cc2c2nc(C)sc21	-7%	/	-20%	3%	-3%	-3%
Cc1ccc2nc(N3CCN(c4ccccc4)CC3)c(C=O)c(=O)n2c1	-29%	31%[12.7 µM]	?	-7%	23%	3%
COc1ccccc1CNS(=O)(=O)c1cc2c3c(c1)CCN3C(=O)CC2	-3%	1%	-10%	-4%	7%	/
O=C(OCC(=O)N1CCCc2ccccc21)c1cncc(Br)c1	47%	6%	6%	25%	34%	71µM*
O=C(COc1ccccc1Cc1ccccc1)Nc1cccnc1	9%	-6%[2.33 µM]	-11%	-2%	45%	/
CN1/C(=C\C(=O)c2ccco2)C(C)(C)c2ccccc21	43%	?	12%	27%	62%	?
Cc1cc(Cl)c(OCCCn2ccnc2)c(Br)c1	50µM*	?	22µM*	-17%	?	10%
CCOc1ccc(OCC(O)CNC2CCN(Cc3ccccc3)CC2)cc1 (stereo unspecified)	6%	-8%	-24%	-9%	-2%	7%
COc1ccc(-c2nc(C#N)c(NCCc3ccccc3)o2)cc1OC	45µM*	?	?	/	-31%	-10%
CCCCC[C@H]1CN(CCc2ccccc2)C(=O)[C@@H]1CC(=O)NCc1ccc(OC)cc1	12%	45µM*	-15%	8%	53%	-7%
C[C@H](NC(=O)c1ccco1)C(=O)Nc1nc(-c2ccccn2)cs1	/	/	45µM*	/	30%	/
Cc1c(/C(O)=C2/C(=O)C(=O)N(CCN3CCOCC3)C2c2cccnc2)cnn1-c1ccccc1 (stereo unspecified)	5%	8%[12.7 µM]	-16%	2%	12%	9%

Assay outcomes deposited in PubChem BioAssay by National Center for Advancing Translational Sciences (NCATS).
